# Source: PubChem BioAssay (NCI)
# This is part of a sample that, as a whole, favours compounds with a hit. Of some 83,000 tested, about 20% had one in any assay.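 Plates (96-well) were seeded with cells, treated with compound at one concentration, and incubated for 48 hours before percent growth was determined.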 Unmarked numbers belong to inactive results. Activity calls are given as the source filed them. Rule for the calls: active = growth percent below 10; inactive = the rest.
# Experiments:
# Assay in all cases: NCI-60 one-dose screen, 48 h (100 = growth as untreated, 0 = no growth, -100 = all killed)
# Conditions in all cases: 10 µM unless noted
# SR leukemia = tested on: SR leukemia
# RPMI-8226 leukemia = tested on: RPMI-8226 leukemia
# OVCAR-8 ovarian = tested on: OVCAR-8 ovarian
# OVCAR-5 ovarian = tested on: OVCAR-5 ovarian
# OVCAR-4 ovarian = tested on: OVCAR-4 ovarian
# SK-OV-3 ovarian = tested on: SK-OV-3 ovarian
# IGROV1 ovarian = tested on: IGROV1 ovarian
# OVCAR-3 ovarian = tested on: OVCAR-3 ovarian
# HS 578T breast = tested on: HS 578T breast
# NCI/ADR-RES ovarian = tested on: NCI/ADR-RES ovarian
Structure (SMILES),growth (SR leukemia),growth (RPMI-8226 leukemia),growth (OVCAR-8 ovarian),growth (OVCAR-5 ovarian),growth (OVCAR-4 ovarian),growth (SK-OV-3 ovarian),growth (IGROV1 ovarian),growth (OVCAR-3 ovarian),growth (HS 578T breast),growth (NCI/ADR-RES ovarian)
Cn1c(=O)c2c(ncn2CC(=O)Nc2ccc(S(N)(=O)=O)cc2)n(C)c1=O,105%,99.9%,105%,105%,108%,87.8%,112%,106%,101%,106%
O=C1Nc2ccccc2/C1=C/c1cn(CCCn2c3ccccc3c(=O)c3ccccc32)c2ccccc12,84%,90%,85%,103%,88.1%,86.6%,45.8%,84.9%,85.2%,90.3%
C=C1C(=O)O[C@H]2[C@H]1CC/C(COC(=O)NCc1c[nH]c3ccccc13)=C\CC[C@@]1(C)O[C@@H]21,4.39% (active),4.57% (active),39.4%,86.1%,58.1%,86.5%,21.2%,2.08% (active),87.1%,78.8%
CC(=O)NC1=C(C#N)C(c2ccccc2Cl)c2c(ccc3ccccc23)O1 (centres undefined),37.1%,55.5%,82%,86.3%,88.8%,85%,46.1%,41.2%,74.9%,33.8%
O=S(=O)(NCCNc1cc(-c2cn(-c3ccccc3)nc2-c2cccc(O)c2)ccn1)c1ccc(F)cc1,-5.97% (active),9.5% (active),23.7%,62.9%,41.3%,46.4%,46.2%,35.8%,15.7%,17.9%
O=C1CCC/C=C\C[C@H]2C=C(Cl)C(=O)/C2=C/C[C@H](CCCCC(F)(F)F)OC(=O)CCC/C=C\C[C@H]2C=C(Cl)C(=O)/C2=C/C[C@H](CCCCC(F)(F)F)O1,-14.6% [7.5 µM] (active),-14.9% [7.5 µM] (active),-4.7% [7.5 µM] (active),-33.6% [7.5 µM] (active),19.7% [7.5 µM],-2.87% [7.5 µM] (active),-48.2% [7.5 µM] (active),-81.3% [7.5 µM] (active),21.8% [7.5 µM],12.5% [7.5 µM]
N#C/C(=C\c1ccc(-c2ccc(Cl)cc2)o1)c1nc(-c2ccco2)cs1,95%,64.7%,97.5%,61.8%,4.22% (active),90.9%,68.1%,106%,102%,97.4%
COc1cc(/C=C/c2cc(/C=C/c3ccc(O)c(OC)c3)n(-c3ccccc3)c(=O)n2)ccc1O,30.7%,50.7%,79.1%,113%,61.3%,90.7%,87%,72.3%,69.6%,97.7%
COC(=O)[C@]12CC[C@@H](C)[C@H](C)[C@@H]1C1=CC[C@@H]3[C@@](C)(CC#N)C4=C(C[C@@]3(C)[C@]1(C)CC2)OC[C@]4(C)C=O,2.49% (active),2.46% (active),5.29% (active),-48.3% (active),10%,0.91% (active),22.9%,-59.6% (active),-0.493% (active),-11.3% (active)
Cc1cc(N(CCCNc2ccnc3cc(Cl)ccc23)Cc2ccco2)nc(N2CCN(C)CC2)n1,-16.7% (active),3.87% (active),55.4%,73.9%,57%,98%,38.5%,56.6%,67.6%,59.8%
COc1cccc(-c2nn(-c3ccccc3)cc2-c2ccnc(NCCCNS(=O)(=O)c3ccccc3)c2)c1,2.99% (active),18.4%,16%,67.2%,39.6%,43%,31.3%,41.3%,37.5%,21.1%
C=C(C)[C@@H]1CC[C@]2(C(=O)O)CC[C@]3(C)[C@H](CC[C@@H]4[C@@]5(C)C/C(=C/c6ccc(OC)cc6)C(=O)C(C)(C)[C@@H]5CC[C@]43C)[C@@H]12,30.9%,15.5%,23.2%,49.3%,26.8%,25%,23.8%,16.5%,49.9%,17.7%
CCc1ccccc1NC(=O)c1sc2nc3c(cc2c1N)CCCC3,9.86% (active),46.1%,52.3%,79.3%,66.8%,38.8%,64.8%,23.8%,29.9%,19.9%
O=C(/C(=C(\C(=O)c1ccccc1)c1ccccc1)c1ccccc1)c1ccccc1,31.6%,18.7%,41.6%,100%,55.8%,82.5%,69%,40.8%,76.6%,45.4%
Cc1ccc(-c2nc3ccc(Cl)cc3c(=O)n2N2C(=O)CSC2c2ccccc2Cl)cc1 (centres undefined),80.8%,80.1%,27.3%,82.7%,14.4%,36.2%,57.5%,58.6%,56.6%,70.6%
COC(=O)[C@]12CC[C@@H](C)[C@H](C)[C@@H]1C1=CC[C@@H]3[C@@]4(C)C=C(O)C(=O)C(C)=C4CC[C@@]3(C)[C@]1(C)CC2,20.4%,1.56% (active),37.9%,64.5%,37.8%,61.7%,53.6%,28.5%,33.2%,38.8%
COc1cccc(-c2nn(-c3ccccc3)cc2-c2ccnc(NCCCNS(=O)(=O)c3ccc(Cl)cc3)c2)c1,7.26% (active),26.6%,37.3%,75.3%,42.8%,60.5%,41.4%,54%,49.9%,35.6%
Cc1cc(N(CCCNc2ccnc3cc(Cl)ccc23)Cc2ccco2)nc(Cl)n1,21.7%,18.6%,41.2%,69.3%,54.1%,58.7%,51.8%,66.1%,75.4%,45.7%
COc1ccc(NC(=O)c2ccc3c(c2)nc(-c2cc4ccccc4[nH]c2=O)n3-c2cc(C(C)(C)C)[nH]n2)cc1,84.8%,83.9%,97.6%,95.9%,86.5%,111%,80.7%,100%,80.9%,103%
C#CCn1c(C)cc(C)c(C#N)c1=O,101%,103%,103%,99.9%,105%,118%,103%,112%,103%,106%
O=C1C=Cc2ncccc2C1=O,12.2%,27.6%,87.8%,106%,111%,83.5%,105%,64.4%,–,84%
Cc1nn(-c2ccc(Cl)cc2)c(=O)n1CCn1cnc2ccccc21,104%,104%,112%,99.9%,118%,113%,102%,111%,100%,103%
